Assay results as given in PubChem BioAssay (Tox21).
Records with an inconclusive call do not appear. Calls of active or inactive are those of the source. Unless noted, the call rests on the fitted dose curve.

Columns and labels:
[1] = Nuclear factor erythroid 2-related factor 2/antioxidant responsive element (Nrf2/ARE) small molecule agonists: qHTS cell viability counter screen in human keratinocytes (AID 1919968; active means well fitted curve in the direction sought with a large enough effect in the repeat runs; an effect the other way counts as inactive or inconclusive; further: nearly all actives have a fitted effect of over 55% in size)
Outline: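 After a 5 h attachment period, ARE-reporter keratinocytes were dosed with compounds in DMSO and then cultured 23 h at 37 C. Cell viability came from CellTiter-Fluor signal read after a further 1 h.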

[2] = Nuclear factor erythroid 2-related factor 2/antioxidant responsive element (Nrf2/ARE) small molecule agonists: luciferase reporter gene qHTS assay in human keratinocytes (AID 1919969); further: nearly all actives have a fitted effect of over 35% in size; further: potency means the concentration at half of the fitted maximal effect
[3] = biological target: Gonadotropin-releasing hormone receptor (Homo sapiens) (UniProt P30968); test: Human gonadotropin-releasing hormone receptor (GnRHR) small molecule agonists, calcium flux assay in GnRHR-HEK293 cells (AID 1920063); further: nearly all actives have a fitted effect of over 35% in size
Gonadotropin-releasing hormone receptor (Homo sapiens), sequence (P30968 whole entry, looked up): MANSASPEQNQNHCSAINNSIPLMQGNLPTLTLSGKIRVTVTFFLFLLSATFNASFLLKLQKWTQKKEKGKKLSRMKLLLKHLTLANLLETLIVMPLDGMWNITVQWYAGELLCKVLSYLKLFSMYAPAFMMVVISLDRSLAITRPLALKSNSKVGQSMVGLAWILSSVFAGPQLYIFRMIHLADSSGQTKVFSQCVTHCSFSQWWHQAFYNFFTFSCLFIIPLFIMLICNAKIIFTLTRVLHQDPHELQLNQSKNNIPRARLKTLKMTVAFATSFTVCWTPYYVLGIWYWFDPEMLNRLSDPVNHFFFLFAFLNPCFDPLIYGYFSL
Outline: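 We seeded human GnRHR-expressing HEK293 cells for 18 hours, loaded them with calcium dye for an hour at 37 C, added test compounds, and recorded fluorescence intensity kinetically for three minutes.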

[4] = biological target: KiSS-1 receptor (Homo sapiens) (UniProt Q969F8); test: Human kisspeptin (KISS1R) small molecule agonists, calcium flux assay in KISS1R-HEK293 cells (AID 1920064; active means well fitted curve in the direction sought with a large enough effect in the repeat runs; an effect the other way counts as inactive or inconclusive)
KiSS-1 receptor (Homo sapiens), sequence (Q969F8 whole entry, looked up): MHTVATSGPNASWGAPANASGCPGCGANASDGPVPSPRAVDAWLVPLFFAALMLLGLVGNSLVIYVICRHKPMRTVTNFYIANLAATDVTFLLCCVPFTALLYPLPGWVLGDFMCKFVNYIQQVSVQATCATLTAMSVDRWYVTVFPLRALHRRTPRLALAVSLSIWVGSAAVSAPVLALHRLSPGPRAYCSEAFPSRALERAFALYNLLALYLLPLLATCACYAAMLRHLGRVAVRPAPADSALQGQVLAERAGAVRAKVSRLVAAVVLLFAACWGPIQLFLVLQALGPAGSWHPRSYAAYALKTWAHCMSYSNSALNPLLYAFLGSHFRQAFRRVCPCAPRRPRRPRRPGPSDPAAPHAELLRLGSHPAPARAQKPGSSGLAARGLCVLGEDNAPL
Outline: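 Kinetic calcium assay, 1 s sampling over 3 min at Ex/Em 480/540, in HEK293 cells engineered with human KISS1R; compounds delivered in DMSO after 1 h dye loading.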

[5] = G protein-coupled receptor (GPCR) small molecule agonists, calcium flux assay: HEK293 wild type cell line counter screen (AID 1920065)
Outline: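 Calcium-sensitive dye, loaded 1 h at 37 C into cells cultured 18 h, reports compound-evoked calcium release as fluorescence (Ex/Em 480/540), measured over 3 min. Agonist mode; 15-point titrations, triplicate.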

[6] = p53 small molecule agonists, cell-based qHTS assay with human liver microsomes (AID 1963577);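 further: p53 response element beta-lactamase reporter cells with liver microsomes plus NADPH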
Outline: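 p53RE-bla cells; 5 h settle, 37 C/5% CO2; cpd + HLM 0.5 mg/mL + NADPH 0.5 mg/mL (final); 16 h 37 C; LiveBLAzer 2 h RT dark; fluorescence readout.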

[7] = p53 small molecule agonists, cell-based qHTS assay with rat liver microsomes (AID 1963578)
Outline: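 Rat liver microsome activation: microsomes 0.5 mg/mL, NADPH 0.5 mg/mL final; p53RE-bla cells, 16 h 37 C; LiveBLAzer readout, 2 h RT dark.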

[8] = p53 small molecule agonists, cell-based qHTS assay with rat liver microsomes: qHTS cell viability counter screen (AID 1963580); further: nearly all actives have a fitted effect of over 45% in size
Outline: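 In HCT-116 cells carrying a p53 response element-bla reporter, compounds were metabolically activated in situ by rat liver microsomes with NADPH over 16 h. Cell ATP content then served as the cytotoxicity measure.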

[9] = p53 small molecule agonists, cell-based qHTS assay (AID 1963582; active means well fitted activation curve with a large enough effect in the signal ratio in the repeat runs, not every such curve was filed as active; the % refers to the signal ratio)
Outline: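 In this cell-based concentration-response screen, a p53 response element drives beta-lactamase; cells received DMSO-borne compounds after 5 h culture and were incubated a further 16 h before FRET substrate development.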

[10] = biological target: 5-hydroxytryptamine receptor 2A (Homo sapiens) (UniProt P28223); test: 5-hydroxytryptamine receptor 2A (HTR2A) small molecule antagonists, cell-based qHTS assay (AID 1963586); further: nearly all actives have a fitted effect of over 45% in size
5-hydroxytryptamine receptor 2A (Homo sapiens), sequence (P28223 whole entry, looked up): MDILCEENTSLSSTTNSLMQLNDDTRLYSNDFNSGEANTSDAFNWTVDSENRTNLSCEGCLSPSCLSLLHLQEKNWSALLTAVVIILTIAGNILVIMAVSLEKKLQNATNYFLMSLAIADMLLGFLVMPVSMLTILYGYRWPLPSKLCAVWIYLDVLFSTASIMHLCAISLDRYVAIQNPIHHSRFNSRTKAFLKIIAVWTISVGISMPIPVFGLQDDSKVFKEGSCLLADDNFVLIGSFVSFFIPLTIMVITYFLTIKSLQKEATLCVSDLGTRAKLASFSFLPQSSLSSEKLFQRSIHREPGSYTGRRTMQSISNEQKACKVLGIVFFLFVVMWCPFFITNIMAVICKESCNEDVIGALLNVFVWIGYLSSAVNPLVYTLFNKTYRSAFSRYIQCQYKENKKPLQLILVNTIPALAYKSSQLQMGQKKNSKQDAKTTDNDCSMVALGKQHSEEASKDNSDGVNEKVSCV
Outline: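 Antagonist-mode intracellular calcium assay: DOI (4 nM) added after 5 min compound pre-incubation at room temperature to dye-loaded HTR2A-CHO cells. Fluorescence followed for 3 min, sampled every second.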

[11] = biological target: 5-hydroxytryptamine receptor 2A (Homo sapiens) (UniProt P28223); test: 5-hydroxytryptamine receptor 2A (HTR2A) small molecule agonists, cell-based qHTS assay (AID 1963587); further: nearly all actives have a fitted effect of over 30% in size
Outline: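 HTR2A-CHO cells, plated 18 h at 37 C/5% CO2, dye-loaded 1 h at 37 C; compounds in DMSO added by pin tool (agonist mode). Intracellular calcium flux read as kinetic fluorescence on FDSS over 2 min at 1 s intervals.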

[12] = biological target: Muscarinic acetylcholine receptor M1 (Homo sapiens) (UniProt P11229); test: Cholinergic receptor muscarinic 1 (CHRM1) small molecule antagonists, cell-based qHTS assay (AID 1963588); further: nearly all actives have a fitted effect of over 40% in size; further: potency means the concentration at half of the fitted maximal effect
Muscarinic acetylcholine receptor M1 (Homo sapiens), sequence (P11229 whole entry, looked up): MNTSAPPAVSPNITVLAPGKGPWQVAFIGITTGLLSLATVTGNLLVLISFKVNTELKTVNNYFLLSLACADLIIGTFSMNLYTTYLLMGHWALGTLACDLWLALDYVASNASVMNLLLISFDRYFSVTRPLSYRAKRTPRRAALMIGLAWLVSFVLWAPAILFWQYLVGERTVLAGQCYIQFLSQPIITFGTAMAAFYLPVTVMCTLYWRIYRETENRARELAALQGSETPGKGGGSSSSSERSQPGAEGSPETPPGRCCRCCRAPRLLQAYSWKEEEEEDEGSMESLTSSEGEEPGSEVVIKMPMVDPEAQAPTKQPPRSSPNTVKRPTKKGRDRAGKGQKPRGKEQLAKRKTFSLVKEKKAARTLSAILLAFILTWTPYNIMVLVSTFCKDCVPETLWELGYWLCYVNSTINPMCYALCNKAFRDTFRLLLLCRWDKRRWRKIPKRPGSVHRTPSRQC
Outline: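 CHRM1-CHO calcium-flux assay, antagonist mode. Cells were seeded 18 h, dye-loaded 1 h at 37 C and given compound for 5 min at RT, then acetylcholine was added at 50nM. FDSS fluorescence was read 3 min; 15 concentrations, three runs.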

[13] = biological target: Muscarinic acetylcholine receptor M1 (Homo sapiens) (UniProt P11229); test: Cholinergic receptor muscarinic 1 (CHRM1) small molecule agonists, cell-based qHTS assay (AID 1963589); further: nearly all actives have a fitted effect of over 35% in size
Outline: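 Measures agonist-induced intracellular calcium rise. Stable human CHRM1 CHO line, 1 h dye load at 37 C, compounds from DMSO, kinetic fluorescence read.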

[14] = cAMP Responsive Elements (CRE) small molecule agonists, cell-based qHTS assay (AID 1963590)
Outline: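 A CRE-responsive beta-lactamase reporter in HEK 293T cells was used. Treatment ran 3 h at 37 C; detection used LiveBLAzer B/G FRET substrate for 2 h at room temperature.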

[15] = cAMP Responsive Elements (CRE) small molecule antagonists, cell-based qHTS assay (AID 1963591; active means well fitted inhibition curve with a large enough effect in the signal ratio in the repeat runs, not every such curve was filed as active; the % refers to the signal ratio)
Outline: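 HEK293T cells carrying a CRE-driven beta-lactamase reporter receive compound and NKH477 (0.25 uM final) for 3 h. Fluorescence from LiveBLAzer B/G FRET substrate is read after 2 h at room temperature.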

[16] = biological target: Beta-2 adrenergic receptor (Homo sapiens) (UniProt P07550); test: Adrenergic beta2 receptor (ADRB2) small molecule antagonists, cell-based qHTS assay (AID 1963592); further: series mostly up to about 92 µM; nearly all actives have a fitted effect of over 50% in size
Beta-2 adrenergic receptor (Homo sapiens), sequence (P07550 whole entry, looked up): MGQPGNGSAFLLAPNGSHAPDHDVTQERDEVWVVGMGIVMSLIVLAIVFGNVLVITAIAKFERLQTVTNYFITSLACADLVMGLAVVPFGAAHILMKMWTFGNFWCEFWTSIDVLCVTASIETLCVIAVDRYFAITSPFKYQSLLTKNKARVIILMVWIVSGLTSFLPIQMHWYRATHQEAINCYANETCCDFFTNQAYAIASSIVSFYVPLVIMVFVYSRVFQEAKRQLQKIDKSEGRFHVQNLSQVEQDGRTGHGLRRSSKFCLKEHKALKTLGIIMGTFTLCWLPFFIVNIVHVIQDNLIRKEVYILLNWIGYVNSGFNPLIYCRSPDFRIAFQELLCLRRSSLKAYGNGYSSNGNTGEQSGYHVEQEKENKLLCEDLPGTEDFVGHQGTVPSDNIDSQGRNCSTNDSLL
Outline: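 Cells (CHO, stable ADRB2 overexpression) incubated 18-20hr at 37C; compounds added from DMSO; agonist mix (1nM isoproterenol, 100uM IBMX, 25uM Ro-20-1724) added; 0.5hr RT; d2-cAMP and anti-cAMP-cryptate added; 1hr RT; 665/615 nm read.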

[17] = biological target: D(2) dopamine receptor (Homo sapiens) (UniProt P14416); test: Dopamine D2 receptor (DRD2) small molecule agonists, cell-based qHTS assay (AID 1963594); further: nearly all actives have a fitted effect of over 35% in size
D(2) dopamine receptor (Homo sapiens), sequence (P14416 whole entry, looked up): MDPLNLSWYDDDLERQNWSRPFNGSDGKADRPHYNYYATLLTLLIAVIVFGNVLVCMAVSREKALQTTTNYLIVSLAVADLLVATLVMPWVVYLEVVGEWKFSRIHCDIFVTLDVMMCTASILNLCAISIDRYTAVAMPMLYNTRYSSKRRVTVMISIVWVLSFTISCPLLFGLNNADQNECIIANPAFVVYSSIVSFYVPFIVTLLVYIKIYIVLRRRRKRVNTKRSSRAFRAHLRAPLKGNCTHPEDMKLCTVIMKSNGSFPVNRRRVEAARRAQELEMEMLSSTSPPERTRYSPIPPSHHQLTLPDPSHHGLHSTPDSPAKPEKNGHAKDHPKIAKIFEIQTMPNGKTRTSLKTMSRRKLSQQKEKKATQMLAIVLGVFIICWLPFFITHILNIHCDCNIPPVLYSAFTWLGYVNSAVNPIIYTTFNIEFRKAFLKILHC
Outline: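 HEK293 cells stably expressing DRD2 were cultured 24 h at 37 C, then given Ro20-1724 (0.1 mM final) and compounds for 10 min at room temperature. NKH477 (200nM) was then added for 30 min. cAMP was read by HTRF.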

[18] = biological target: D(2) dopamine receptor (Homo sapiens) (UniProt P14416); test: Dopamine D2 receptor (DRD2) small molecule antagonists, cell-based qHTS assay (AID 1963595; active means well fitted inhibition curve with a large enough effect in the signal ratio in the repeat runs, with a control signal flat; the % refers to the signal ratio)
Outline: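 HTRF cAMP read-out at 665 and 620 nm emission (340 nm excitation). Antagonist mode: compounds were tested against 12 nM quinpirole in DRD2-HEK293 cells, with 200 nM NKH477 raising cAMP and 0.1 mM Ro20-1724 blocking its breakdown.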

[19] = p53 small molecule agonists, cell-based qHTS assay with human liver microsomes: qHTS cell viability counter screen (AID 1963579); further: nearly all actives have a fitted effect of over 45% in size
Outline: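 Luminescent CellTiter-Glo read-out, 30 min at room temperature, gauged cytotoxicity in p53RE-bla cells exposed 16 h at 37 C to DMSO-dissolved compounds with metabolic activation by human liver microsomes and NADPH, each 0.5 mg/mL final.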

[20] = biological target: Beta-2 adrenergic receptor (Homo sapiens) (UniProt P07550); test: Adrenergic beta2 receptor (ADRB2) small molecule agonists, cell-based qHTS assay (AID 1963593);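 further: CHO cells stably overexpressing human ADRB2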
Outline: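 CHO cells stably over-expressing ADRB2 were plated overnight at 37C, then dosed with compounds plus a stimulation mix containing 100uM IBMX and 25uM Ro-20-1724 for 0.5hr at room temperature. cAMP was measured by HTRF competition, 1hr.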
On the % scale 0 is the no-effect control and ±100 the full control effect.

CCC(=O)Nc1cccc(N)c1
inactive: Potency [1] | Potency [2] | Potency [3] | Potency [4] | Potency [5] | Potency [6] | Potency [7] | Potency [8] | Potency [9] | Potency [10] | Potency [11] | Potency [12] | Potency [13] | Potency [14] | Potency [15] | Potency [16] | Potency [17] | Potency [18]

CCOC(=O)CCC(C)=O
inactive: Potency [1] | Potency [2] | Potency [3] | Potency [4] | Potency [5] | Potency [6] | Potency [7] | Potency [19] | Potency [9] | Potency [10] | Potency [11] | Potency [12] | Potency [13] | Potency [14] | Potency [15] | Potency [17] | Potency [18]

CC(O)CCCCn1c(=O)c2c(ncn2C)n(C)c1=O (stereo unspecified)
inactive: Potency [1] | Potency [2] | Potency [3] | Potency [4] | Potency [5] | Potency [6] | Potency [7] | Potency [8] | Potency [9] | Potency [10] | Potency [11] | Potency [12] | Potency [13] | Potency [14] | Potency [15] | Potency [16] | Potency [20] | Potency [17] | Potency [18]

CC(C)C(=O)OC(=O)C(C)C
inactive: Potency [1] | Potency [2] | Potency [3] | Potency [4] | Potency [5] | Potency [6] | Potency [7] | Potency [8] | Potency [9] | Potency [10] | Potency [11] | Potency [12] | Potency [13] | Potency [14] | Potency [15] | Potency [16] | Potency [20] | Potency [17] | Potency [18]

C=CC(=O)OCCCCCCCC
inactive: Potency [1] | Potency [2] | Potency [3] | Potency [4] | Potency [5] | Potency [6] | Potency [7] | Potency [19] | Potency [10] | Potency [11] | Potency [12] | Potency [14] | Potency [15] | Potency [16] | Potency [17] | Potency [18]

C[C@@H]1CCC[C@H](C)N1CCCC(O)(c1ccccc1)c1ccccn1 (stereo partly specified)
inactive: Potency [1] | Potency [2] | Potency [3] | Potency [4] | Potency [5] | Potency [6] | Potency [7] | Potency [8] | Potency [9] | Potency [10] | Potency [11] | Potency [12] | Potency [13] | Potency [14] | Potency [15] | Potency [16] | Potency [20] | Potency [17] | Potency [18]

ClCCCl
inactive: Potency [1] | Potency [2] | Potency [3] | Potency [4] | Potency [5] | Potency [6] | Potency [7] | Potency [19] | Potency [9] | Potency [11] | Potency [12] | Potency [13] | Potency [14] | Potency [15] | Potency [16] | Potency [17] | Potency [18]

C[n+]1ccn(Cc2ccccc2)c1
inactive: Potency [1] | Potency [2] | Potency [3] | Potency [4] | Potency [5] | Potency [6] | Potency [7] | Potency [8] | Potency [9] | Potency [10] | Potency [11] | Potency [12] | Potency [13] | Potency [14] | Potency [15] | Potency [16] | Potency [20] | Potency [17] | Potency [18]

CC(C)(C)S
inactive: Potency [1] | Potency [2] | Potency [3] | Potency [4] | Potency [5] | Potency [6] | Potency [7] | Potency [8] | Potency [9] | Potency [10] | Potency [11] | Potency [12] | Potency [13] | Potency [14] | Potency [15] | Potency [16] | Potency [17] | Potency [18]

CCc1ccc(Br)cc1
inactive: Potency [1] | Potency [2] | Potency [3] | Potency [4] | Potency [5] | Potency [6] | Potency [7] | Potency [19] | Potency [9] | Potency [10] | Potency [11] | Potency [12] | Potency [13] | Potency [14] | Potency [16] | Potency [20] | Potency [17] | Potency [18]

O=C(O)c1cccc(C[C@@H]2COc3ccc(OCc4nc5cc(F)ccc5s4)cc3[C@@H]2O)c1
inactive: Potency [1] | Potency [2] | Potency [3] | Potency [4] | Potency [5] | Potency [6] | Potency [7] | Potency [19] | Potency [9] | Potency [10] | Potency [12] | Potency [13] | Potency [14] | Potency [15] | Potency [16] | Potency [20] | Potency [17] | Potency [18]

COC(=O)c1sccc1S(N)(=O)=O
inactive: Potency [1] | Potency [2] | Potency [3] | Potency [4] | Potency [5] | Potency [6] | Potency [7] | Potency [8] | Potency [9] | Potency [10] | Potency [11] | Potency [12] | Potency [13] | Potency [14] | Potency [15] | Potency [16] | Potency [17] | Potency [18]

CC(=O)N[C@H]1[C@H]([C@H](O)[C@H](O)CO)OC(C(=O)O)=C[C@@H]1N=C(N)N
inactive: Potency [1] | Potency [2] | Potency [3] | Potency [4] | Potency [5] | Potency [6] | Potency [7] | Potency [19] | Potency [9] | Potency [10] | Potency [11] | Potency [12] | Potency [13] | Potency [15] | Potency [16] | Potency [20] | Potency [17] | Potency [18]

CCCOC(C(=O)OC1CCN(C)CC1)(c1ccccc1)c1ccccc1
active: Potency [2] 10.6 µM | Potency [12] 0.729 µM
inactive: Potency [1] | Potency [3] | Potency [4] | Potency [5] | Potency [6] | Potency [7] | Potency [19] | Potency [9] | Potency [10] | Potency [11] | Potency [13] | Potency [15] | Potency [16] | Potency [17] | Potency [18]

CCCCCCCC/C=C\CCCCCCCC(=O)OCCCC
inactive: activity change, negative = cytotoxicity [1] 4.3% [at 19 µM] | activity, positive = activation [2] 8.08% [at 19 µM] | activity change [3] 1.13% [at 11.8 µM, active compounds read high] | activation [4] 1.04% [at 15.8 µM] | activation [5] 0.0792% [at 11.8 µM] | activation [6] -3.86% [at 13.5 µM] | activation [7] -0.57% [at 13.6 µM] | activity change, negative = cytotoxicity [19] 0.909% [at 13.5 µM] | activation [9] -0.177% [at 13.5 µM] | activation [11] 5.55% [at 15.9 µM] | activity, negative = inhibition [12] 5.7% [at 12.6 µM] | activation [13] -0.0084% [at 15.8 µM] | activation [14] 0.955% [at 19 µM] | activation [20] 25.8% [at 19 µM] | activity change, negative = inhibition [18] -12.5% [at 18.9 µM]
